Screens from PubChem.
Most compounds without a hit are left out; they make up all but 2.8% or so of the library.
N-glyco inh: N-linked glycosylation inhibition. D54 ERlucT glycosylation luciferase reporter, 24 h; percent of 100 nM tunicamycin response. reporter increase, % at 12.5 µM. AID 588692. 360,000 tested, 0.23% active;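 active means mean luciferase reporter signal, scaled so untreated is 0 and the glycosylation-blocking control 100, at or above a set limit in every replicate; inconclusive means mean reaches the limit but not every replicate does; inactive means mean below the limit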;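 further: luciferase carries N-glycosylation sites so blocking glycosylation raises the light; 0% = median of neutral control wells and 100% = median of 100 nM tunicamycin wells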
Env fusion inh: HIV envelope-mediated fusion inhibition. HeLa-JRFL Env/CEM21 cell fusion, luciferase. inhibition, % at 12.3 µM. 360,000 tested, 1.1% active;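 active means mean replicate inhibition score of at least 50 and every replicate individually at or above 50; inconclusive means only one of the two criteria met; inactive means mean below 50 and not all replicates reaching 50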;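 further: 0% = plate neutral controls and 100% = maraviroc near 300 nM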
Shn3 inh set2: Schnurri-3 reporter inhibition in Clone20 osteoblasts; Clone20 osteoblast Shn3 3'UTR firefly luciferase, 24 h; inhibition, % at 12.5 µM; AID 588674; 360,000 tested, 0.52% active;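 active means mean inhibition of at least 75% with every replicate also reaching 75%; inconclusive means mean inhibition at least 75% but some replicate below; inactive means mean inhibition below 75%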;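 further: 0% = median of neutral control wells and 100% = pilot-screen positive control compound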
PAX8 reporter: lowers PAX8-driven luciferase in RMG-I cells; RMG-I TPO-luciferase reporter, SteadyGlo, 24 h; inhibition, % at 12.6 µM; 360,000 tested, 1.2% active;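 active means mean replicate inhibition at least 60% with every replicate also reaching 60%; inconclusive means only one of the two criteria is met; inactive means mean below 60% and not all replicates reaching 60%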;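 further: luciferase light reporting Pax8 driven TPO promoter activity; plate controls were median of neutral control wells for no effect and mitoxantrone controls for full effect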
LMP1 NFkB inh: Epstein-Barr LMP1 NF-kappaB reporter inhibition | AID 504558 | 350,000 tested, 0.69% active | inhibition, % at 12.5 µM | LMP1-induced NF-kappaB luciferase reporter cells, luminescence; in the data active means inhibition above about 41%; inconclusive means no clear call, values can overlap the other calls;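 further: 0% = neutral control wells and 100% = reference inhibitor control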
NSD2 HMT inh: inhibitors of human histone methyltransferase NSD2. O96028. NSD2 peptide methylation, AlphaScreen, 120 min. inhibition, % at 12.5 µM. 310,000 tested, 0.54% active; in the data active means inhibition above about 50%
Numbers without * were called inactive; ? = inconclusive; . = no result shown; [ ] = dose if it differs, or a comment.

SMILES	N-glyco inh	Env fusion inh	Shn3 inh set2	PAX8 reporter	LMP1 NFkB inh	NSD2 HMT inh
CC(=O)Oc1ccccc1C(=O)Nc1ccccc1	3	-16	-68	-118	-12	.
CCCCCCCCCCCCCCCC(O)C[N+](C)(C)CCO (stereo not drawn)	-10	16	29	.	-7	18
O=C(N[C@@H]1CC[C@@H](CCNC(=O)C2CCCC2)O[C@H]1CO)c1ccccn1	.	2[16.7 µM]	.	-15	.	.
CCN(CC)S(=O)(=O)c1cccc(-n2c(O)c(C=Nc3ccccc3C(=O)O)c3ccccc3c2=O)c1	0	14	-18	28	58*	.
Cc1cc(C(=O)COC(=O)C2=COCCO2)c(C)n1-c1ccccc1	-22	47	37	75*	72*	30
CCC(=O)Nc1ccc2c(c1)C(=O)N(C)C[C@@H](OC)[C@@H](C)CN(C(=O)c1cnccn1)[C@@H](C)CO2	.	.	.	18	.	.
CC(C)c1cn(CC[C@@H]2CC[C@H](NC(=O)c3cccc(F)c3)[C@H](CO)O2)nn1	.	-9[16.7 µM]	.	-5	.	.
O=C(Nc1ccc(N2CCCCC2)cc1)c1ccccn1	-21	.	76	.	75*	3
O=C(N/N=C/c1cccs1)c1n[nH]c2c1CCCC2	-19	17	59	65*	68*	.
N#CCSc1nnc(-c2sc3ccccc3c2Cl)o1	5	79*	-17	-14	16	2
O=C(c1ccncc1)N1C[C@H]2[C@@H](c3ccccc31)[C@@H](CO)N2C(=O)Nc1cccc(F)c1	.	.	.	21	.	.
Cc1cc(C)cc(OCC(=O)N(C)CC(=O)Nc2ccc(N3CCOCC3)cc2)c1	-1	-7	-11	75*	1	9
COc1ccc(C(=O)Nc2ccc(OCc3ccccc3)cc2)cc1[N+](=O)[O-]	-2	-51	13	.	15	0
CCNc1nc2c(c(=O)[nH]c(=O)n2C)n1CC(C)C	1	9	-14	-13	1	.
C[C@@H]1CN([C@@H](C)CO)C(=O)Cc2cc(NC(=O)Nc3ccccc3)ccc2O[C@H]1CN(C)Cc1ccc2c(c1)OCO2	.	.	.	11	.	.
COc1ccc(S(=O)(=O)N2CCCCN3[C@H](C2)[C@H](c2ccc(C#CC(C)C)cc2)[C@@H]3CO)cc1	.	.	.	102*	.	.
C[C@H](CO)N1C[C@H](C)[C@H](CN(C)S(=O)(=O)c2ccccc2)OCc2ccccc2-c2c(n(C)c3ccccc23)C1=O	1	5	-6	3	-4	.
O=C(Nc1cccc(S(=O)(=O)N2CCOCC2)c1)[C@@H]1CCCN1S(=O)(=O)c1ccc(Cl)cc1	-2	62*	-17	-20	3	0
CC(C)NC(=O)Nc1ccc2c(c1)C(=O)N([C@H](C)CO)C[C@H](C)[C@@H](CN(C)C(=O)c1ccncc1)OCCCC[C@H](C)O2	.	3[16.7 µM]	.	-9	.	.
CCN(CC)S(=O)(=O)c1ccc(N=NC2=C(O)CCCC2=O)cc1	5	2	10	17	63*	-2
CS(=O)(=O)Nc1ccc(C(=O)NCCSC2CCCCC2)cc1	2	.	-5	.	-5	-3
O=C(CSc1cccc[n+]1[O-])Nc1cc(S(=O)(=O)N2CCOCC2)ccc1N1CCOCC1	2	.	-40	87*	-6	-2
Cc1cccc(NC(=O)c2cnc3ccccn3c2=O)c1	-19	-27	12	-224	51*	.
CCCCN(CCCC)C(=O)C1(P(=O)(c2ccccc2)c2ccccc2)CCC1	0	60*	20	13	-3	-2
O=C(NCc1ccccc1)c1nc(S(=O)(=O)Cc2ccccc2)ncc1Cl	-16	30	94*	20	-14	-1
SMILES	N-glyco inh	Env fusion inh	Shn3 inh set2	PAX8 reporter	LMP1 NFkB inh	NSD2 HMT inh
Cc1ccc(S(=O)(=O)c2nc(S(=O)(=O)c3ccccc3)sc2N2CCN(CCO)CC2)cc1	-10	-4	-10	71*	-10	2
Cc1ccc(N2CN(Cc3ccco3)CNC2=S)c(C)c1	-1	.	-2	61*	0	1
C[C@@H]1CCCCO[C@@H](CN(C)CC2CCCCC2)[C@H](C)CN([C@H](C)CO)C(=O)c2cc(NC(=O)c3ccccc3)ccc2O1	.	67*[16.7 µM]	.	14	.	.
CCOc1cc(S(=O)(=O)NCc2ccc(OC)cc2)c(OCC)cc1-n1cnnn1	30*	13	-18	.	16	0
CC1(C)CC(=O)c2sc(NC(=O)c3ccccc3)nc2C1	.	.	.	.	.	-5
O=C(C[C@@H]1CC[C@H]2[C@@H](COC[C@H](O)CN2Cc2cc(F)ccc2F)O1)NCc1ccccc1	.	.	.	-20	.	.
CC(=O)c1ccc(N(C(=O)Cc2c[nH]c3ccccc23)C(C(=O)NC2CCCCC2)c2cccs2)cc1 (stereo not drawn)	1	-52	-7	-13	-16	.
O=C(CCCn1c(=S)[nH]c2cc3c(cc2c1=O)OCO3)N1CCN(c2ccc(Cl)cc2)CC1	-2	99*	22	29	22	3
CCc1cccc2c(C(=O)CN3C(=O)NC4(CCCCC4)C3=O)c[nH]c12	19	19	12	50	-71	3
NC(=O)c1ccccc1N/C=C/C(=O)c1cccs1	-11	.	-24	.	53*	2
c1ccc(CNCCC(Cc2ccccc2)c2ccco2)cc1 (stereo not drawn)	1	-300	-2	19	-12	2
CCc1cnc(N2[C@H](C#N)[C@H](c3ccc(-c4cccc(F)c4)cc3)[C@@H]2CO)s1	.	.	.	-7	.	.
Cn1cccc1-c1cc(C(=O)N2CCc3c([nH]c4ccccc34)C2c2ccccn2)[nH]n1 (stereo not drawn)	4	-5	3	33	55*	0
C[C@@H]1CN([C@@H](C)CO)C(=O)Cc2cc(NC(=O)CCCCCC(=O)Nc3ccccc3N)ccc2O[C@@H]1CN(C)Cc1ccc(Cl)c(Cl)c1	.	13[16.7 µM]	.	70*	.	.
CN1C(=O)c2cc(NC(=O)c3cccc(F)c3)ccc2OC[C@@H]2O[C@@H](CC(=O)NCC3CC3)CC[C@@H]21	.	.	.	3	.	.
CCN(CC)CCn1c2ccccc2c2nc3ccc([N+](=O)[O-])cc3cc21	70*	-183	-122	-83	-29	3
COCCNC(=O)C[C@@H]1C[C@H]2c3cc(NC(=O)Cc4ccncc4)ccc3O[C@H]2[C@@H](CO)O1	.	0[16.7 µM]	.	-3	.	.
C[C@@H]1CN([C@@H](C)CO)C(=O)c2cccc(NS(C)(=O)=O)c2O[C@H]1CN(C)Cc1ccc(C(F)(F)F)cc1	.	16[16.7 µM]	.	-4	.	.
COc1ccc(NC(=O)[C@@H]2CCCN2C(=O)c2cccs2)cc1S(=O)(=O)N1CCCCC1	-1	.	-9	-5	-1	1
CO[C@@H]1CN(C)C(=O)c2ccc(NC(=O)Cc3ccccc3)cc2OC[C@@H](C)N(C)C[C@H]1C	.	-6[16.7 µM]	.	-1	.	.
COc1cc(C2C3=C(COC3=O)Oc3cc4c(cc32)OCO4)cc(OC)c1OC (stereo not drawn)	10	-191	8	69*	-5	-2
Nc1nc(NCCc2ccccc2)nc(NCc2ccccc2)c1[N+](=O)[O-]	0	-9	3	10	-28	-4
